# Source: PubChem BioAssay
# ROCK2 blocker: ROCK2 (human) kinase inhibition; actives 0.35% (n = 60,000); inhibition, % at 6 µM; O75116; purified ROCK2, Kinase-Glo ATP depletion luminescence;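 active = inhibition above the screen-wide mean inhibition plus 3 SD, cut at about 18% in these data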
# PKA inh: inhibitors of human protein kinase A; inhibition, % at 6 µM; actives 0.1% (n = 65,000); P17612; PKA Kemptide phosphorylation, Kinase-Glo ATP luminescence;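 active = inhibition above the screen-wide mean inhibition plus 3 SD, cut at about 21% in these data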
# JNK3 inh: JNK3 (human) kinase inhibition. inhibition, % at 8 µM. AID 746. actives 0.61% (n = 60,000). purified JNK3 kinase activity, HTS; in the data active = inhibition above about 17%
# Target sequence (P53779 whole entry, looked up): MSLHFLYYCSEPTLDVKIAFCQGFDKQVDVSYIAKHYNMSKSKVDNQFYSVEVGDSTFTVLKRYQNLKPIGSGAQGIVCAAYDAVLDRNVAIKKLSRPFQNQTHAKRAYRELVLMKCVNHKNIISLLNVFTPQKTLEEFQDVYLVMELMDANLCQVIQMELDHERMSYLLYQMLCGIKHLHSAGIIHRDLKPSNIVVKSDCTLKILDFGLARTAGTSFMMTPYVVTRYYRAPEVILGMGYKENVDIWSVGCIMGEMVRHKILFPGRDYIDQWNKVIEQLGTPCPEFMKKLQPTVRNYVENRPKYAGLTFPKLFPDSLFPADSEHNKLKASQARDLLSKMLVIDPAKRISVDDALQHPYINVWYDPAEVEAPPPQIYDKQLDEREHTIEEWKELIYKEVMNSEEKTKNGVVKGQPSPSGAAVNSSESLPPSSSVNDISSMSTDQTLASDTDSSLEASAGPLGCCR
# Her2 expr inh: lowers expression of human Her2 kinase; AID 645; actives 0.69% (n = 65,000); HER2 level % of control, % at 10 µM; SKBR-3 HER2 protein level, AlphaScreen, 18-24 h; active compounds read low; P04626;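 active = HER2 level under 5% of the carrier-only control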;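 also: lower value means stronger loss of Her2 protein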
# mHtt clearance: mutant huntingtin protein clearance | AID 853 | HeLa Exon1htt(103Q)mCFP, aggregate imaging; zero = plate's median compound well | inhibition, % at 1.5 µM | actives 0.42% (n = 47,000);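 active = inhibition of aggregate fluorescence above about 70%, also judged a hit by eye on the cell image, limit read from the data, passing the limit was not always enough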;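 also: cells exposed to compound for three days before fixation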
# SKBR3 24h inh: SK-BR-3 proliferation inhibitors. SK-BR-3 viability, CellTiter-Glo ATP luminescence, 24 h; active compounds read low. viability, % at 10 µM. actives 0.47% (n = 41,000);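 active = viability at or below the median of all test compounds minus 3 SD, in both replicates if run twice, cut at about 45% in these data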
# Numbers stand for hits; – = inactive; ? = inconclusive; · = no result given. Compounds with a hit are over-represented: about 1.4% of the library has one in this group of screens.
SMILES,ROCK2 blocker,PKA inh,JNK3 inh,Her2 expr inh,mHtt clearance,SKBR3 24h inh
COCC(C)NC(=O)CCS(=O)(=O)c1nc(-c2ccc(OC)cc2)cc(C(F)(F)F)n1 (configuration not stated),–,–,–,-20,·,?
O=C(Cn1c(=O)sc2ccccc21)Nc1ccccc1C(=O)O,·,–,·,–,·,–
CSc1ccc(Cn2nnc(C(=O)Nc3ccc(C)c(C)c3)c2N)cc1,·,·,·,·,–,·
N#CC1=C(N)Oc2cc(O)ccc2C1c1ccncc1 (configuration not stated),21,–,–,–,·,–
C=CCc1cccc2cc(C(=O)O)c(=O)oc12,·,·,·,·,–,·
Cc1ccc(NC(=O)Cn2nnc(C(=O)NCc3ccco3)c2N)cc1,·,·,·,·,71,·
c1ccc(OCCCc2nc(-c3ccncc3)no2)cc1,18,–,–,–,–,–
O=C(Nc1ccncc1)c1ccc(F)cc1,·,·,·,·,–,·
COC(=O)c1cccc2c1-c1ccccc1/C2=N/O,20,–,54,–,·,–
CN(C)S(=O)(=O)c1cccc(-c2nnc(SCc3ccc4c(c3)OCCO4)o2)c1,–,–,–,–,·,·
CN(C(=O)c1cnccn1)c1nnc(-c2cccnc2)s1,–,–,–,–,·,·
O=C(NCc1ccco1)c1ccc(=O)[nH]n1,–,–,–,–,72,–
Cn1nnnc1SCC(=O)Nc1ccccc1Cl,–,–,–,–,·,·
Cn1c(=O)cc(OCCCC(=O)NCc2ccccn2)c2ccccc21,–,–,–,–,–,·
O=c1[nH]ncn2cccc12,–,–,–,–,–,·
Cc1ccc2c(c1)c1c3n2CCN(C(=O)CN2CCN(C)CC2)C3CCC1 (configuration not stated),–,–,–,–,·,–
c1ccc(-c2onc3cc4c(cc23)OCCO4)cc1,–,–,22,–,·,·
CCOC(=O)N=S(=O)(Oc1ccc([N+](=O)[O-])cc1)c1ccccc1 (configuration not stated),·,·,·,·,78,·
COCC(C)n1c(SCC(=O)NC(=O)Nc2ccc3c(c2)OCCO3)nc2ccccc2c1=O (configuration not stated),–,–,–,–,·,·
O=C(CSc1nc2ccccc2s1)Nc1ncccn1,–,–,–,–,·,–
CC(C)[C@H](NC(=O)[C@@H]1CSCN1C(=O)OC(C)(C)C)C(=O)NCC1CCC(C(=O)O)CC1 (some centres not stated),–,–,–,–,76,–
O=C(CCN1C(=O)C2C3C=CC(C3)C2C1=O)NCCN1CCCc2ccccc21 (configuration not stated),–,–,–,–,·,30
Cc1c(C(=O)NCCN2CCOCC2)oc2ccc(S(=O)(=O)N3CCCCCC3)cc12,·,–,·,-22,·,–
O=S(=O)(NC1CCCC1)c1cccc(S(=O)(=O)N2CCC(n3nnc4ccccc43)CC2)c1,–,–,–,–,·,–
CCOC(=O)CSc1ncnc2c1nnn2-c1ccc(F)cc1,–,–,–,–,·,–
SMILES,ROCK2 blocker,PKA inh,JNK3 inh,Her2 expr inh,mHtt clearance,SKBR3 24h inh
Cc1ccc2c(c1)c1c(n2CC(O)Cn2c(C)nc3ccccc32)/C(=N\O)CCC1 (configuration not stated),–,–,–,–,100,–
CN(C)c1ccc(/C=C2\C(=O)N(c3ccc([N+](=O)[O-])cc3)N=C2N2CCOCC2)cc1,·,·,·,·,–,·
COc1ccc(Nc2nc(C)cc(C)c2C#N)cc1,–,–,–,–,·,–
O=C1CCCc2nn(-c3ccccc3)c(-c3ccncc3)c21,–,–,30,–,–,–
COc1ccc(C)cc1NC(=O)CSc1nnnn1Cc1ccccc1,–,–,–,–,–,–
COc1ccc(NC(=O)C2CC(c3cc(OC)c(OC)c(OC)c3)=NO2)cc1OC (configuration not stated),–,–,–,–,·,·
CCCOc1ccc(C(=O)CCN2CCCCC2)cc1,–,–,–,-20,–,–
Cc1ccc(Nc2nc3c(c(=O)[nH]2)CCCC3)cc1,·,·,·,·,–,·
C=CCOC(=O)C1=C(C)Nc2nnnn2C1c1cc(OC)ccc1OC (configuration not stated),–,–,–,-18,·,–
COc1ccc(-n2c(Cn3c(=O)sc4ccccc43)nnc2SCC(=O)N2CCOCC2)cc1,–,–,–,-17,–,·
O=C1CC(Sc2nnc(-c3ccccc3)o2)C(=O)N1c1ccccc1 (configuration not stated),–,–,–,–,–,–
O=c1[nH]c(Nc2nc3ccccc3o2)nc2c1CCCC2,–,–,–,-3.3,·,·
Cc1ccnc(NC(=O)CCCOc2cc(=O)n(C)c3ccccc23)c1,–,–,27,–,–,·
Cc1cc(NC(=O)CCCS(=O)(=O)c2nc(-c3cccs3)cc(C(F)(F)F)n2)no1,–,–,–,-16,–,37
CCn1c(=S)sc2nc(C)sc21,–,–,–,–,·,·
Cc1cc(NC(=O)CSc2nc(-c3cccs3)cc(C(F)(F)F)n2)no1,–,–,–,–,·,–
O=C1C2=C(SCCS2)C(=O)N1CCCO,–,–,–,1.1,–,–
CC(=O)C(Sc1ncnc2c1nnn2-c1ccc(F)cc1)C(=O)N(C)C (configuration not stated),–,–,–,-10,·,·
CCOC(=O)c1c(NC(=O)Cc2cccs2)sc2c1CCCC2,–,–,–,–,–,–
Cc1ccc2c(c1)c1c(n2CC(O)Cn2c(C)nc3ccccc32)C(=O)CCC1 (configuration not stated),–,–,–,–,·,·
COc1ccc(OC)c(C2C(C(=O)c3ccco3)=C(O)C(=O)N2CCCN2CCOCC2)c1 (configuration not stated),–,–,–,–,·,–
C=CCn1c(=O)c2ccccc2n2c(SCc3cc(=O)n4ccsc4n3)nnc12,–,–,–,-15,–,·
CCOC(=O)CCC(NC(=O)c1ccc(NCN2C(=O)c3ccccc3C2=O)cc1)C(=O)OCC (configuration not stated),–,–,28,–,–,·
Cc1ccc(SCc2nc(-c3ccncc3)no2)cc1,24,21,–,–,–,–
O=C(Oc1ccc2c(c1)OCO2)c1cc2c(s1)CCC2,–,–,–,-7.5,·,·
SMILES,ROCK2 blocker,PKA inh,JNK3 inh,Her2 expr inh,mHtt clearance,SKBR3 24h inh
O=C(O)c1ccccc1NCN1C(=O)C2CC=C(Cl)CC2C1=O (configuration not stated),–,–,–,-22,–,–
COc1cccc(CC(=O)Nc2nccs2)c1,–,–,–,–,·,·
c1csc(-c2csc3nc(CN4CCOCC4)nc(NCc4ccc5c(c4)OCO5)c23)c1,–,–,–,–,·,·
O=C(c1cc2c(s1)CCCC2)N1CCN(Cc2ccc3c(c2)OCO3)CC1,–,–,–,–,·,·
O=S(=O)(CCSc1nc2ccccc2o1)c1nc2ccccc2s1,–,–,–,-14,·,?
COc1cc(-c2nnc3sc(-c4ccccn4)nn23)cc(OC)c1OC,–,–,–,–,·,–
CC(C)Sc1nc(-c2cccs2)nc2c1c(=O)n(C)c(=O)n2C,–,–,–,–,·,·
COCCn1c(Cc2ccccc2)nnc1SCC(=O)NC(C)(C)C,–,–,–,–,–,–
COc1cc(OC)cc(-c2nnc(SCC(=O)N(C(C)C)C(C)C)o2)c1,–,–,–,–,·,39
O=C1CN(c2nc3ccccc3n3cnnc23)CC(=O)N1CCc1ccccc1,–,–,–,–,–,·
